# From paper PMC10726135, “HNF4α isoforms regulate the circadian balance between carbohydrate and lipid metabolism in the liver”
# The full ranking holds about 18,000 sequences; the median of “log2 normalized intensity” is about 0.39, and the highest 2% start at about 6.6. Only a selection was taken, and the highest values are over-represented in it overall.
# Target: T1, HNF4alpha2 (COS-7 nuclear extract) (Homo sapiens, UniProt P41235 1-474)
# T1 sequence: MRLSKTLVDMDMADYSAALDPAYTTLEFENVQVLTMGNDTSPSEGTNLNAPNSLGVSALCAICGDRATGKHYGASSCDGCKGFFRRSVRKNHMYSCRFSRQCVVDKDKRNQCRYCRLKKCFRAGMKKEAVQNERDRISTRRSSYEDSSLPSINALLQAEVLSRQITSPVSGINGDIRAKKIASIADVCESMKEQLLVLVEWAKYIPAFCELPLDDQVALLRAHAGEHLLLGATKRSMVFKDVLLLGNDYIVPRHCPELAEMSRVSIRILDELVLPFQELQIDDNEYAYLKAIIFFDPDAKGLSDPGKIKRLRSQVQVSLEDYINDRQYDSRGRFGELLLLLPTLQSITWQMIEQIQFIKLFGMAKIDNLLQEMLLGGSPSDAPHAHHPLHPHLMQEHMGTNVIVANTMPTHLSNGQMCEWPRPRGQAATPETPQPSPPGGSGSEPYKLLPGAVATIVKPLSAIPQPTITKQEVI
# Experiment: protein-binding microarray; COS-7 nuclear extract on double-stranded Agilent 4x180k PBM; binding buffer, salt, pH and temperature not given in the material; high values mean tight binding
# Settings: chain copies: 2; label: 3' end of strand 1 on the slide; dsDNA, one strand shown
# Summary of the method: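 Nuclear extracts of COS-7 cells transiently transfected with a human HNF4α isoform were applied to a custom Agilent SurePrint G3 4x180k array bearing ~44,000 double-stranded ~60-nt test sequences, each in quadruplicate. The bound protein was imaged on an Agilent G2565CA scanner at 2-µm resolution. Binding signal is the normalized, background-corrected gProcessedSignal from Agilent software.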
row,Sequence,binding signal
1,GCTGCCGCAGATCCCCGCTCCCCTCCCCCAGCCTAGGGAGATTAGAGTATCGGTCGA,6.45 log2 normalized intensity
2,GTTAAAGTTGCCTGATGACAACTGAATGTGGCCTAGGGAGATTAGAGTATCGGTCGA,0.26 log2 normalized intensity
3,GCAGAATCAAAGGTCAAAATATCTGATCGAGCCTAGGGAGATTAGAGTATCGGTCGA,3.32 log2 normalized intensity
4,CCTTTACCCTGACCTGTCAAGCAATGATCTGCCTAGGGAGATTAGAGTATCGGTCGA,1.25 log2 normalized intensity
5,CTGCAGTGTGACCTTTGCCTTCTTGACATCGCCTAGGGAGATTAGAGTATCGGTCGA,5.94 log2 normalized intensity
6,GTCAAACTTTGGACCCACTGCAGGATTGGAGCCTAGGGAGATTAGAGTATCGGTCGA,3.52 log2 normalized intensity
7,ATCACTGAAGCGACCCCTCGAGGCAACCTTGCCTAGGGAGATTAGAGTATCGGTCGA,1.12 log2 normalized intensity
8,AATTCCCTGCAAGGACAAAGGTCATGTTTTGCCTAGGGAGATTAGAGTATCGGTCGA,6.26 log2 normalized intensity
9,GTCAGTTGATAAACAGATAACTGGGGGCAAGCCTAGGGAGATTAGAGTATCGGTCGA,0.764 log2 normalized intensity
10,ACTTTGCCTTTTGGCTAAAGTCCAAATTCCGCCTAGGGAGATTAGAGTATCGGTCGA,5.14 log2 normalized intensity
11,CAATGCCCCAGAAAGCCAGCAGGGGCTGCTGCCTAGGGAGATTAGAGTATCGGTCGA,-0.844 log2 normalized intensity
12,AGTGGAATGTGCCCTTTGACCTCTCTCTCCGCCTAGGGAGATTAGAGTATCGGTCGA,7.71 log2 normalized intensity
13,AATTTTCTCTGTATACTTGTCTTATCAGCAGCCTAGGGAGATTAGAGTATCGGTCGA,0.598 log2 normalized intensity
14,TAACTATGGTCACGCGGCCAAAATGTTCAGGCCTAGGGAGATTAGAGTATCGGTCGA,0.22 log2 normalized intensity
15,TCCCCGTCACCCTCCCCGCCACCCCCCAGAGCCTAGGGAGATTAGAGTATCGGTCGA,7.45 log2 normalized intensity
16,TTCTGGTCAAAGGTCAATGAAGCTCTTGCTGCCTAGGGAGATTAGAGTATCGGTCGA,5.65 log2 normalized intensity
17,AGGAGGCACTGATAAGCGTATTTCAACCTTGCCTAGGGAGATTAGAGTATCGGTCGA,0.384 log2 normalized intensity
18,AAAGGCTGTCACACTTGCCCTTTGCCCTCAGCCTAGGGAGATTAGAGTATCGGTCGA,8.34 log2 normalized intensity
19,TTACAACGCTGTTGTCTGTGACTGGGGTCAGCCTAGGGAGATTAGAGTATCGGTCGA,3.66 log2 normalized intensity
20,CAGTCACAGCAGTGGACTTTGACCTTGGCAGCCTAGGGAGATTAGAGTATCGGTCGA,10.2 log2 normalized intensity
21,CCAGGCTGATTTAGCTATTTGACCTTCGGCGCCTAGGGAGATTAGAGTATCGGTCGA,4.92 log2 normalized intensity
22,GGCAGGGCCAGATAAAGCAGGTTGTACCTTGCCTAGGGAGATTAGAGTATCGGTCGA,2.4 log2 normalized intensity
23,AGAATATTAGATGATAAGGGTGAAAAGATAGCCTAGGGAGATTAGAGTATCGGTCGA,-0.989 log2 normalized intensity

row,Sequence,binding signal
1,CCACTCTTTTTTAGACTTTGACCTCCATATGCCTAGGGAGATTAGAGTATCGGTCGA,7.61 log2 normalized intensity
2,ATGTGGTCAAAACTTTGTTTGAGTTCCAAAGCCTAGGGAGATTAGAGTATCGGTCGA,1.07 log2 normalized intensity
3,CACTCAATGCAGCAGCATTGGACCCTCCCAGCCTAGGGAGATTAGAGTATCGGTCGA,5.46 log2 normalized intensity
4,TATTCCAGGCACAAGAATGGTCATTCTCTGGCCTAGGGAGATTAGAGTATCGGTCGA,-0.977 log2 normalized intensity
5,TATCTTCTTTCAGTGTTGACCTTTGAACATGCCTAGGGAGATTAGAGTATCGGTCGA,8.83 log2 normalized intensity
6,ATCTTTGACCTGGAGCATGACCCTTTGCAGGCCTAGGGAGATTAGAGTATCGGTCGA,2.68 log2 normalized intensity
7,TGTTTCCAATAGGTTTGATTTCAGCATGTTGCCTAGGGAGATTAGAGTATCGGTCGA,1.59 log2 normalized intensity
8,CCTCAATGCTATCTCCCAGTTCTTTTGACCGCCTAGGGAGATTAGAGTATCGGTCGA,2.52 log2 normalized intensity
9,TTTTCAACATATACTTTGAACTTGTTTTTTGCCTAGGGAGATTAGAGTATCGGTCGA,2.27 log2 normalized intensity
10,TGAATATGTACATGGACTTTGAACCAAGATGCCTAGGGAGATTAGAGTATCGGTCGA,8.36 log2 normalized intensity
11,GCAGGGGATGCCCTTTGACCTCTGCTTCCTGCCTAGGGAGATTAGAGTATCGGTCGA,8.18 log2 normalized intensity
12,ATGTGGGGCGTGTGTTAGACTTTGGACCTGGCCTAGGGAGATTAGAGTATCGGTCGA,8.86 log2 normalized intensity
13,GGGCGAGAGAGTTCTATGGGATGACCTTTGGCCTAGGGAGATTAGAGTATCGGTCGA,6.25 log2 normalized intensity
14,AACACTATCTTCTTTCAGTGTTGACCTTTGGCCTAGGGAGATTAGAGTATCGGTCGA,6.87 log2 normalized intensity
15,GATAAGCGTATTTCAACCTTTGATCTATAAGCCTAGGGAGATTAGAGTATCGGTCGA,5.94 log2 normalized intensity
16,TCCCTTCCCCCCTCCTCATTGAGAGTTTTAGCCTAGGGAGATTAGAGTATCGGTCGA,4.2 log2 normalized intensity
17,CCCCGCCTTGGCCTCCCGGAGAGGCCCCGCGCCTAGGGAGATTAGAGTATCGGTCGA,2.49 log2 normalized intensity
18,CTGGAGTCCAAAGGTCAGCAAGCCTGGAGTGCCTAGGGAGATTAGAGTATCGGTCGA,6.88 log2 normalized intensity
19,TGTCTCTGGTCAGGGAGGGCTTTAGAATGTGCCTAGGGAGATTAGAGTATCGGTCGA,1.01 log2 normalized intensity
20,GATGCTAGGTTTGTGAGTCCAAAGGTCAGCGCCTAGGGAGATTAGAGTATCGGTCGA,9.14 log2 normalized intensity
21,ACTGCCTGACCCCAAGTAATAGCCGTTTCTGCCTAGGGAGATTAGAGTATCGGTCGA,1.07 log2 normalized intensity
22,AGCAGGCAGAGGTCAATGTCCACACCCCAGGCCTAGGGAGATTAGAGTATCGGTCGA,4.6 log2 normalized intensity
23,CACACTGCAGCAAAACTTTAGGACTTTGAAGCCTAGGGAGATTAGAGTATCGGTCGA,3.31 log2 normalized intensity
